# Test results from PubChem BioAssay (NCI).
# Compounds without any hit were thinned out: in the full panel of roughly 79,000, 15% have a hit. A number with no mark means an inactive call. Activity calls are given as the source filed them. Cut-off read from the data, not from the text of the source: active = growth inhibition above about 70%; inactive = the rest.
# Key:
# [1] = NCI Yeast Anticancer Drug Screen. Data for the rad50 strain (AID 155);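 note: 0% = growth of vehicle-only cultures of the same strain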; conditions: S. cerevisiae rad50 strain growth inhibition, stronger effect = higher value
# In short: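 Yeast carrying a defined DNA repair defect were exposed to test compounds, and growth was compared with vehicle-treated controls to give percent inhibition.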
# [2] = NCI Yeast Anticancer Drug Screen. Data for the mec2-1 strain (AID 157); conditions: S. cerevisiae mec2-1 strain, stronger effect = higher value
# In short: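 mec2-1 yeast strain, carrying an alteration in DNA damage repair or cell cycle control, was exposed to compounds; growth inhibition was measured relative to vehicle-treated controls.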
# [3] = NCI Yeast Anticancer Drug Screen. Data for the sgs1 mgt1 strain (AID 161);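 note: 0% = growth of cultures given vehicle only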; conditions: S. cerevisiae sgs1 mgt1 strain, stronger effect = higher value
# In short: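 Growth of a repair-deficient yeast mutant was monitored after compound treatment and expressed as inhibition relative to vehicle-treated cultures.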
# [4] = NCI Yeast Anticancer Drug Screen. Data for the cln2 rad14 strain (AID 165);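 note: 0% = growth equal to vehicle treated cultures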; conditions: S. cerevisiae cln2 rad14 strain, stronger effect = higher value
# In short: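 Yeast carrying cln2 and rad14 alterations (cell cycle control and DNA damage repair) were exposed to compounds. Growth inhibition was measured against vehicle-treated controls.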
# [5] = NCI Yeast Anticancer Drug Screen. Data for the bub3 strain (AID 167); conditions: S. cerevisiae bub3 mutant strain, stronger effect = higher value
# In short: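 Compounds were applied to a genetically altered yeast strain carrying a cell-cycle control defect. Growth inhibition was scored against vehicle-treated controls.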
# [6] = NCI Yeast Anticancer Drug Screen. Data for the mlh1 rad18 strain (AID 175); conditions: S. cerevisiae mlh1 rad18 strain growth inhibition, stronger effect = higher value
# In short: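 Growth inhibition of the yeast strain was measured after compound exposure and expressed relative to vehicle-treated controls. The strain carries defined defects in DNA damage repair.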
# [7] = at 5.0 µM (retest, dose inferred, filed as 0.5)
# [8] = at 50.0 µM (retest, dose inferred, filed as 5.0)
SMILES,"growth inhibition [1, 7]","growth inhibition [1, 8]",growth inhibition ([1]; at 50.0 µM),"growth inhibition [2, 7]","growth inhibition [2, 8]",growth inhibition ([2]; at 50.0 µM),"growth inhibition [3, 7]","growth inhibition [3, 8]",growth inhibition ([3]; at 50.0 µM),"growth inhibition [4, 7]","growth inhibition [4, 8]",growth inhibition ([4]; at 50.0 µM),"growth inhibition [5, 7]","growth inhibition [5, 8]",growth inhibition ([5]; at 50.0 µM),"growth inhibition [6, 7]","growth inhibition [6, 8]",growth inhibition ([6]; at 50.0 µM)
CC1CCC2(OC1)OC1CC3C4CC=C5CC(OC6OC(CO)C(OC7OC(C)C(OC8OC(C)C(O)C(O)C8O)C(O)C7O)C(O)C6OC6OC(C)C(O)C(O)C6O)CCC5(C)C4CCC3(C)C1C2C (configuration not stated),100% (active),94% (active),87.3% (active),99% (active),96% (active),81.5% (active),99% (active),95% (active),84% (active),99% (active),95% (active),86.7% (active),99% (active),95% (active),89.2% (active),98% (active),91% (active),86.5% (active)
O=[N+]([O-])/C=C/c1cc2c(cc1Br)OCO2,78% (active),89% (active),98.5% (active),53%,89% (active),99.2% (active),73% (active),87% (active),97.9% (active),26%,62%,94.2% (active),48%,89% (active),82.5% (active),68%,88% (active),98.5% (active)
CCNC(C)(C)C(SS)c1ccc(Br)cc1 (configuration not stated),6%,10%,66.3%,2%,-3%,57.1%,-3%,18%,73.8% (active),25%,33%,34.9%,-15%,17%,84.8% (active),-21%,20%,78.6% (active)
O=C(O)C1(c2ccccc2)OC1c1ccccc1 (configuration not stated),2%,67%,47%,0%,82% (active),81.3% (active),3%,71% (active),84.7% (active),2%,80% (active),79.8% (active),-6%,93% (active),64.6%,-1%,86% (active),84.3% (active)
CC(=O)C(Br)C(C)=O.CC(=O)C(Br)C(C)=O.CC(=O)C(Br)C(C)=O.[Rh],4%,-2%,99.2% (active),-22%,1%,99.6% (active),-1%,0%,99.6% (active),4%,4%,93.7% (active),1%,-7%,99.4% (active),6%,-18%,99.2% (active)
[CH3][Sn]([Br])([Br])[CH2]CCCBr,22%,95% (active),89.7% (active),10%,94% (active),93.4% (active),23%,97% (active),73.2% (active),7%,93% (active),86.1% (active),13%,93% (active),90.7% (active),27%,86% (active),85.1% (active)
C[As](C)SCC1OC2OC(C)(C)OC2C2OC(C)(C)OC12 (configuration not stated),28%,97% (active),91.5% (active),21%,99% (active),92.2% (active),45%,83% (active),92.5% (active),48%,73% (active),90.1% (active),44%,99% (active),91.5% (active),24%,96% (active),90.2% (active)
CC(C)NCC(O)c1ccccc1Cl (configuration not stated),3%,2%,5.4%,2%,-2%,-11.3%,0%,3%,-3.35%,0%,-2%,32.9%,-2%,-4%,-6.2%,8%,3%,14.1%
CCCCC1CCCCCCc2[nH]c(/C=C3\N=C(c4ccc[nH]4)C=C3OC)cc21 (configuration not stated),24%,91% (active),82.3% (active),23%,93% (active),86.5% (active),45%,93% (active),84.8% (active),39%,94% (active),81.2% (active),29%,93% (active),81.9% (active),34%,90% (active),80.5% (active)
